Compound activity deposited in PubChem by National Center for Advancing Translational Sciences (NCATS).
The full list was thinned out, with hits kept by preference.
PNC inhibitor – High Content Assay for Compounds that inhibit the Assembly of the Perinucleolar Compartment. PC3M PTB-GFP, PNC prevalence imaging, 16 h; active compounds read low. activity change (PNC), negative = inhibition, % at 10 µM. 140,000 tested, 3.1% active. AID 2417, 2010;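 active = readout at or below -70, meaning at least 70% loss of cells showing the perinucleolar compartment, a nuclear body marking cancer cells; inconclusive = readout between -30 and a set limit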;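 also: plate controls were DMSO wells for no effect and camptothecin positive control wells for full effect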
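Compounds are pinned in duplicate onto adhered PC3M cells stably expressing GFP-tagged PTB and incubated 16 h at 37 C. Cells are then fixed, nuclei stained with Hoechst, and PNC-positive cells counted.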
LMNA splice mod – qHTS Assay for Modulators of Lamin A Splicing | HeLa LMNA splicing GFP/RFP minigene ratio, 48 h | Potency, µM (series often up to 46.1 µM), for inactives: at the highest dose ratio change, negative = inhibition, usual class: inhibitors | 200,000 tested, 0.01% active | AID 1487, 2009; active = well fitted inhibition curve with a large enough effect in the signal ratio, with a control signal flat, not every such curve was filed as active; inconclusive = small, poorly fitted or top-dose-only effect, or effect the other way, or a change in a side signal; the % refers to the signal ratio; also: potency is read from the fitted curve at half-maximal effect
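Read-out is the ratio of GFP to DsRed2 object intensity, acquired by 488 nm laser-scanning cytometry on HeLa lamin A-EGFP minigene reporter cells. Compound incubation 48 hrs at 37 °C in Opti-MEM with 2% FBS; DMSO 0.5% final.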
IMPase inh – qHTS Assay for Identifying the Cell-Membrane Permeable IMPase Inhibitors; Inositol monophosphatase 1 (Rattus norvegicus), P97697; CHO-M1 cells, IP1 accumulation, HTRF TR-FRET ratio; inhibition (IP1 accumulation), % at 46.1 µM; 120,000 tested, under 10 active; AID 901, 2007; active = well fitted curve in the direction sought with a large enough effect in the signal ratio, not every such curve was filed as active; inconclusive = small, poorly fitted or top-dose-only effect, or a change in a side signal; inactive = no such curve, though single readings can be large or run the other way; the % refers to the signal ratio;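 also: cells stimulated with carbachol in lithium chloride buffer; plate controls were DMSO basal wells for no effect and reference inhibitor wells for full effect; higher means more IMPase inhibition seen as more IP1 and lower FRET ratio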
Target sequence (P97697 whole entry, looked up): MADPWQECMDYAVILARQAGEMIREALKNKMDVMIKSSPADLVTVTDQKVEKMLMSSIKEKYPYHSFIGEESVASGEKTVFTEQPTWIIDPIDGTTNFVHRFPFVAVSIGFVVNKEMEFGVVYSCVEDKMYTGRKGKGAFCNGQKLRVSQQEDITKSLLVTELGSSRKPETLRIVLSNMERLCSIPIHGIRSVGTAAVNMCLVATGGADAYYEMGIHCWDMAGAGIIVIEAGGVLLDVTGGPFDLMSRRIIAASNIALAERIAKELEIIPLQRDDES
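The IP-One HTRF competitive assay in carbachol-stimulated CHO-M1 cells quantifies cellular IP1. Compounds spanned up to 46 uM final, and activity is expressed as AC50 from concentration-response fits of the ratio and donor data.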
* = called active by the depositor; u = inconclusive; x = no result given; [ ] = dose if it differs, or a comment. Unless noted, % is scaled to controls: 0 for no effect and ±100 for the full control effect.

SMILES | PNC inhibitor | LMNA splice mod | IMPase inh
Cc1ccc(N2C(=O)C3C4C=CC(CNC(=S)Nc5ccc(F)cc5)(O4)C3C2=O)cc1 (stereo not given) | -80.2* | u | x
COc1ccc(C(=O)/C=C/N(C)C)cc1OC | -4.1 | u | 0.1
O=C(CN(c1cccc(Br)c1)S(=O)(=O)c1ccccc1)N1CCc2ccccc2C1 | x | x | 4.7
O=C(O)C1CC=CCC1C(=O)Nc1ccc2c(c1)OCCO2 (stereo not given) | -118.8* | -0.9% | 12.3
CCOC(=O)NC(=O)COC(=O)c1ccc(O)cc1 | x | 2.9%[46 µM] | x
CCOCCCNC(=O)C(c1ccc(C)cc1)N(Cc1ccc2c(c1)OCO2)C(=O)CNC(C)=O (stereo not given) | -100.0* | -5.9% | 8.2
O=C(c1ccco1)N1c2ccccc2Sc2ccccc21 | 218.2 | u | 4.8
CCC(=O)N1CCc2cc(Br)cc(S(=O)(=O)N3CCN(C(=O)c4ccco4)CC3)c21 | 22.8 | -13.3% | 7.0
OCCCn1c(-c2ccccc2)nc(=S)c2c1CCCC2 | 2.0 | 10.8% | -21.3
CCN(CC)C(=O)CN(C#N)c1nc(OC)nc(N(C)C)n1 | -81.8* | 3.2% | -1.9
CC(=O)Nc1ccc(S(=O)(=O)NCCSCc2ccco2)cc1 | 20.6 | u | 2.1
O=C(N/N=C/c1cccc(C(F)(F)F)c1)c1ccccc1O | x | -13.8%[46 µM] | x
Cc1csc2nc(-c3ccc(NS(=O)(=O)c4cccc(F)c4)cc3)cn12 | x | 11.0%[46 µM] | x
Cc1cc(C(F)(F)F)n2nc(C)c(-c3ccc(Cl)cc3)c2n1 | 22.6 | 0.5% | x
CCOC(=O)c1c(N)nn(C(=O)C(C)C)c1-c1ccccc1 | -17.1 | -2.3% | 6.7
Cc1csc2nc(COC(=O)c3ccc(NC(=O)c4ccccc4Br)cc3)cc(=O)n12 | x | -2.7%[46 µM] | x
CCCn1c(SCC(=O)Nc2nc3ccccc3s2)nc2c1c(=O)n(C)c(=O)n2C | -111.3* | -1.4% | 2.9
CCc1ccc(NC(=O)C2CCCN(S(=O)(=O)c3cccc4nonc34)C2)cc1 (stereo not given) | x | x | -4.1
O=C(N1CCN(c2cccc(Cl)c2)CC1)C1(c2cccs2)CCOCC1 | -13.6 | -1.5% | 5.9
Cc1sc(NC(=S)NC(=O)CCc2ccccc2)c(C(N)=O)c1C | -121.5* | -17.6% | x
Cc1ccc(S(=O)(=O)N(C)C)cc1NC(=S)N1CCN(Cc2ccc3c(c2)OCO3)CC1 | x | -3.5%[46 µM] | x
CC1CCN(C(=O)CN2CCSc3ccc(S(=O)(=O)N(C)C)cc32)CC1 | x | 2.6%[46 µM] | x
COc1ccc(-c2cnc(C)o2)cc1S(=O)(=O)Nc1c(C)cc(C)cc1C | x | 7.6%[46 µM] | x
COc1cc(S(=O)(=O)N2CCC(c3nc4ccccc4s3)CC2)ccc1S(=O)(=O)N1CC(C)CC(C)C1 (stereo not given) | 257.1 | -4.5% | -6.5
O=C(Cn1c(-c2cccs2)cc2ccccc21)N1CCN(c2ccc(F)cc2)CC1 | x | 2.0%[46 µM] | x
SMILES | PNC inhibitor | LMNA splice mod | IMPase inh
C=CCC1(O)CC(c2ccco2)NC(c2ccco2)C1CCC (stereo not given) | 54.5 | -3.1% | 4.0
Cc1ccc(C)c(N=C2CCCN2Cc2ccccc2)c1C#N | -118.9* | u | 18.5
Cc1ccc(S(=O)(=O)n2nc(-c3ccc(Cl)cc3)nc2NCc2ccc(F)cc2)cc1 | x | x | 3.8
CC(=O)Nc1ccc(NC(=O)C(C)OC(=O)CN(C)S(=O)(=O)c2ccc(Cl)cc2)cc1 (stereo not given) | -113.4* | 1.6% | -1.8
CCOC(=O)C(=CNCC(=O)OC)C(=O)OCC | 1.6 | -5.7% | 9.9[1.84 µM]
CCCc1ccc(C(=O)CCC(=O)O)cc1 | -95.6* | 5.6% | -8.6
Cc1ccc(S(=O)(=O)N2CCCN(S(=O)(=O)c3ccc4ccccc4c3)CC2)cc1 | -100.0* | u | -7.6
N#CCC1c2ccccc2CCN1C(=O)Nc1ccc(Cl)cc1 (stereo not given) | -80.9* | -3.4% | 7.5[1.84 µM]
CCc1ccccc1NC(=O)c1cnc2sc(N3CCCC3)nn2c1=O | x | 2.7%[46 µM] | x
O=C(N1CCN(c2ccccn2)CC1)N1c2ccccc2Sc2ccccc21 | -84.0* | u | 51.9
Cc1csc2nc(COC(=O)c3ccccc3NC(=O)c3ccc(F)cc3)cc(=O)n12 | x | -5.5%[46 µM] | x
COc1ccc(NC(=O)c2ccc(-c3ccccc3C(F)(F)F)o2)cc1 | -100.2* | u | x
COc1ccc(CCN2C(=O)CC(NCCc3ccc(S(N)(=O)=O)cc3)C2=O)cc1OC (stereo not given) | -20.6 | 21.2% | -1.0
CNC(=S)N/N=C(\C)c1ccc(N2CCOCC2)cc1 | -112.3* | -11.4% | -0.1
CCOC(=O)c1c(O)c2ccccc2n(CC)c1=O | x | -12.9%[46 µM] | x
OCC(O)CSc1nc(-c2ccccc2)nc2c1CCC2 (stereo not given) | 40.9 | -19.3% | -5.0
CCOc1ccc(NC(=O)CN(Cc2ccccc2)S(=O)(=O)c2ccc3nc(C)sc3c2)cc1 | x | -4.2%[46 µM] | x
O=C(OCC1OC2C(Oc3nc(=O)ccn32)C1O)c1ccccc1 (stereo not given) | u | -3.7% | -5.2
Fc1ccc(CNc2nc(-c3ccco3)cc(C(F)(F)F)n2)cc1 | -28.9 | 18.1% | 9.4
CCOC(=O)c1c(C)c(C(=O)NC(C)COC)c(C)n1CC (stereo not given) | -101.7* | -6.1% | 6.9
Nc1nc2ccc(O)cc2s1 | 33.4 | -20.1% | 1.2
O=C(Cc1ccc(Cl)cc1)Nc1ccc2c(c1)C(=O)NC2=O | x | -8.3%[46 µM] | x
Cc1ccccc1NC(=O)/C(C#N)=C\c1cccnc1 | -81.8* | -8.1% | 21.9
CC(NC(=O)/C(C#N)=C/c1cccs1)c1ccccc1 (stereo not given) | x | -3.1%[46 µM] | x
CCC(c1nnc(SCC(=O)Nc2ccc(C(C)=O)cc2)n1C1CCCCC1)N(C)C (stereo not given) | 0.8 | 6.2% | x
SMILES | PNC inhibitor | LMNA splice mod | IMPase inh
CN(C)S(=O)(=O)c1cccc(NC(=O)COC(=O)CCC(=O)c2ccc(F)cc2)c1 | 11.0 | -10.0% | x
NC(=O)NCCCC(NC(=O)c1ccc(C#CC2(O)CCCCC2)cc1)C(=O)O (stereo not given) | x | 3.0%[46 µM] | x
O=C1CC(C(=O)N2CCN(c3ccc(F)cc3)CC2)CN1CCc1ccccc1 (stereo not given) | 10.8 | -5.4% | -0.5
O=C(Nc1nccs1)c1ccc(Br)o1 | -100.0* | -7.8% | -4.1
CC1(CCc2ccccc2)NC(=S)N(c2ccc(Cl)cc2)N1 (stereo not given) | -5.2 | u | x
CC(=O)c1cccc(NC(=O)c2ccc(NS(=O)(=O)c3c(C)noc3C)cc2)c1 | -16.7 | -2.4% | -4.6
Cc1cc(Cl)ccc1Nc1ncnc2onc(C)c12 | x | 3.5%[46 µM] | x
CC1(C)Cc2cccc(OCC(=O)N3CCN(c4ccccc4)CC3)c2O1 | u | -19.6% | 8.8
COc1ccc(NC(=O)Cn2cnc3sc(C)c(S(=O)(=O)N4CCN(C)CC4)c3c2=O)cc1OC | x | 9.2%[46 µM] | x
N#CCCn1cc(/C=N/NC(=O)c2ccncc2)c(-c2ccccc2)n1 | -83.5* | -11.1% | 4.1
CC(C)(C)C(=O)n1nc(-c2ccccc2)oc1=O | -109.0* | 4.6% | x
CCOc1ccc(-n2c(N)c(C(=O)NCc3cccnc3)sc2=S)cc1 | -14.6 | 21.0% | 6.4
